# Screen size: about 300,000 compounds; about 37,000 (12%) were called active. No stated cut-off is given here; in the data, active means max response mostly above about 13% (no sharp cut-off); inactive means mostly below about 14%. The full list was thinned out, with actives kept by preference.
# Test: Cycloheximide Counterscreen for Small Molecule Inhibitors of Shiga Toxin; further: read at 38.3 µM for the half of the compounds with a filed dose; 0% is about no effect
# Settings: cell reporter, cycloheximide protein synthesis inhibition counterscreen; stronger effect = higher value
row,SMILES,max response
1,Cc1ccc(SCCN2C(=O)NC(C)(C)C2=O)cc1,-0.406% (inactive)
2,COc1ccccc1CNC(=O)c1ccc(N(C)S(=O)(=O)c2ccc(C)cc2)cc1,-0.735% (inactive)
3,Cc1c(C)c2ccc(OCC(=O)N3CCN(c4cccc(Cl)c4)CC3)cc2oc1=O,-3.72% (inactive)
4,O=C(Nc1cc(C(F)(F)F)ccc1Cl)c1cc2nc3c(c(C(F)(F)F)n2n1)CCCC3,-1.76% (inactive)
5,O=C(N/N=C/c1c[nH]c2ccccc12)c1cc2ccccc2o1,22.4% (active)
6,CS(=O)(=O)N1CCN(C(=O)CSc2ccccc2)CC1,-1.13% (inactive)
7,COc1ccccc1C(=O)Nc1nc2nc(-c3ccccc3)cc(=O)n2[nH]1,9.7% (inactive)
8,CN(C)c1ccc(NC(=S)N(CCc2ccccc2)C2CC(=O)N(c3c(Cl)cccc3Cl)C2=O)cc1 (configuration not stated),9.01% (inactive)
9,O=C(NCCN1CCOCC1)c1ccc2c(c1)ncn2C1CCCC1,1.03% (inactive)
10,COc1cc(NC(=S)N2CCCC(C)C2)cc(OC)c1OC (configuration not stated),-2.44% (inactive)
11,CCC(=O)NC(Nc1nc2ccc(C)cc2s1)(C(=O)OC)C(F)(F)F (configuration not stated),1.01% (inactive)
12,Cc1ccc(N(CC(=O)NC2CCCCC2)C(=O)CCCC(=O)Nc2ccccn2)c(C)c1,-2.99% (inactive)
13,COCCCC1CCN(C(=O)C2CCC(=O)N(C3CCCCCC3)C2)CC1 (configuration not stated),-2.1% (inactive)
14,NC(=O)c1ccsc1NC(=O)c1ccco1,12.2% (inactive)
15,CCCCCC(=O)Nc1ccc(-c2cn3cccnc3n2)cc1,25.3% (active)
16,O=C(NCc1csc(-c2cccs2)n1)C1CC1,49.8% (active)
17,COc1ccc(CNC(=O)Cc2ccc(-c3ccccc3)cc2)cc1OC,-3.24% (inactive)
18,CC(=O)Nc1ccc(Nc2ncnc3c2nnn3Cc2ccccc2Cl)cc1,-1.15% (inactive)
19,COc1ccc2nc(Nc3nc(-c4ccncc4)cs3)sc2c1,21.5% (inactive)
20,CC/C(=N\NC(=S)NC(C)C)c1ccc(OC(F)F)cc1,7.39% (inactive)
21,CN1CCN(/N=C/c2ccc(-c3ccc([N+](=O)[O-])cc3)o2)CC1,31.4% (active)
22,CCOC(=O)/C(=C\c1ccc([N+](=O)[O-])cc1)C(=O)c1cc(C(C)=O)c(Nc2ccccc2)s1,-4.46% (inactive)
23,COc1ccc(-c2[nH]ncc2CN(C)Cc2c(C)n[nH]c2C)c(OC)c1,-6.81% (inactive)

row,SMILES,max response
1,N/C(=N\OC(=O)N1c2ccccc2Sc2ccccc21)c1ccc(Br)cc1,-1.54% (inactive)
2,CCN1CCN(CCNC(=O)c2ccc(/C=C3/Sc4ccccc4N(Cc4cccc(C)c4)C3=O)cc2)CC1,-11.9% (inactive)
3,COc1cccc(-c2nn(-c3ccccc3)cc2/C=C(\C#N)C(=O)NCCCn2ccnc2)c1,10.5% (inactive)
4,COc1ccc(N2CCN(C(=O)c3ccccc3NC(=O)C3=C(C)OCCS3)CC2)cc1,-5.37% (inactive)
5,O=C(NC1CCN(Cc2ccccc2)CC1)c1ccccc1F,-5.27% (inactive)
6,FC(F)(F)c1nnc2c3ccccc3c(Cl)nn12,-3.49% (inactive)
7,Cc1cc(C)c(SCCc2ccncc2)c(C)c1,1.01% (inactive)
8,CCn1nc(C)c(/C=N/NC(=O)Cc2ccc(Cl)cc2)c1C,27.9% (active)
9,CSCC[C@H](NC(=O)OC(C)(C)C)C(=O)N/N=C/c1cc2ccc(C)cc2nc1Cl,-2.35% (inactive)
10,Cc1ccc(CC2C(=O)N(c3ccc(F)cc3)C(=O)C2C)cc1 (configuration not stated),7.99% (inactive)
11,Cc1nnc(SCc2ccc(C(=O)c3ccc(Cl)cc3)o2)n1-c1ccccc1,6.81% (inactive)
12,Cc1ccc(-c2c3c(=O)n(C)c(=O)n(C)c3cn2-c2ccccc2O)cc1,21.5% (active)
13,COc1ccc(CCNS(=O)(=O)c2cccc([N+](=O)[O-])c2)cc1,4.94% (inactive)
14,COc1ccc(CCNC(=O)CSc2nc(-c3ccc(OC)c(OC)c3)ccc2C#N)cc1,-0.296% (inactive)
15,Cc1cc(C(=O)N/N=C/c2ccccc2[N+](=O)[O-])c(C)o1,35% (active)
16,O=C(NC1CCCC1)C(c1ccco1)N(C(=O)c1csnn1)c1ccccc1 (configuration not stated),-5.09% (inactive)
17,Cc1cccc(NC(=O)CSc2nc3[nH]ncc3c(=O)[nH]2)c1,6.25% (inactive)
18,Cc1cc(-c2ccc(S(=O)(=O)N3CCc4ccccc4C3)s2)on1,-3.48% (inactive)
19,O=C(Nc1ccccc1)c1ccccc1NC(=O)C(F)(F)F,11.2% (inactive)
20,CC(C)(C)Nc1nc(-c2ccccn2)nc2ccccc12,-2.46% (inactive)
21,O=C(O)c1[nH]c2ccccc2c1C(c1cccc(O)c1)c1c(C(=O)O)[nH]c2ccccc12,-0.808% (inactive)
22,Cc1cccc(C)c1N1C(=O)CN(Cc2ccccc2)C1=S,-2.32% (inactive)
23,CCOC(=O)C1=C(C)NC2=C(C(=O)CC(C)(C)C2)C1c1ccsc1 (configuration not stated),8.09% (inactive)

row,SMILES,max response
1,O=C(CCc1ccccc1)NNC(=O)c1ccc(Br)cc1,5.92% (inactive)
2,COc1cc(OC)c(OC)cc1CN1CCN(C(=O)c2cccc3ccccc23)CC1,-0.856% (inactive)
3,CN=C1S/C(=C\c2c(OC)cc(OC)cc2OC)C(=O)N1C,-4.61% (inactive)
4,CC(C(=O)Nc1ccc(F)c(F)c1F)N1CCCCCC1 (configuration not stated),-2.23% (inactive)
5,c1ccc(-c2cc(-c3nnc4sc(-c5ccccn5)nn34)[nH]n2)cc1,5.86% (inactive)
6,CCC(Cc1ccccc1)NC(=O)C1CCCCC1 (configuration not stated),5.22% (inactive)
7,CS(=O)(=O)C1=NN2C(=N)/C(=C\c3ccc(OCCOc4ccccc4)cc3)C(=O)N=C2S1,8.57% (inactive)
8,Cc1cc2cc(CNC(=O)c3cccs3)ccc2[nH]1,24.1% (active)
9,CC1CN(c2nc(-c3ccccc3)nnc2-c2ccccc2)CC(C)O1 (configuration not stated),-4.84% (inactive)
10,CCOc1ccc(C(C(=O)NC2CCCC2)N(C(=O)c2snc(C(N)=O)c2N)C2CCCC2)cc1 (configuration not stated),-3% (inactive)
11,Cc1cccc(OCC(=O)Nc2ccc(NC(=O)c3ccco3)c(C)c2)c1,6.82% (inactive)
12,O=C(CSc1ccccc1)Nc1ccc(C(=O)Nc2cccc(O)c2)cc1,32.4% (active)
13,CC1=C(C)CC(C(=O)NNC(=O)c2ccccc2O)C(C(=O)O)C1 (configuration not stated),15.2% (active)
14,Brc1ccccc1C1Nc2cccc3cccc(c23)N1,-2.34% (inactive)
15,COc1cccc(C2CC(c3ccccc3)=NN2S(=O)(=O)c2ccccc2)c1OC (configuration not stated),0.319% (inactive)
16,CCCCCCCCCCCCN=C(N)N,13.5% (active)
17,COC(=O)Cc1[nH]n(-c2nc3ccccc3s2)c(=O)c1C(C)=Nc1ccc(OC)cc1,38.2% (active)
18,COc1ccccc1-c1cnn2c(N3CCOCC3)cc(C)nc12,52% (active)
19,Cc1ccc(NS(=O)(=O)c2ccc3c(c2)n(C)c(=O)c(=O)n3C)c(C)c1,1.12% (inactive)
20,C[C@H](NC(=O)C1CCN(S(=O)(=O)c2ccccc2)CC1)C(=O)NCc1ccccc1,-2.6% (inactive)
21,Cc1ccc(Cl)cc1NC(=O)c1ccccn1,19.9% (active)
22,Cc1ccc(NC(=O)Cn2cccc2C2=NC(c3ccccc3)CO2)c(C)c1 (configuration not stated),-4.36% (inactive)
23,CCN(CC(=O)Nc1ccc2c(c1)OCO2)S(=O)(=O)c1ccccc1,-0.651% (inactive)

row,SMILES,max response
1,COc1cc(Cl)ccc1OCc1cc(C(=O)N2CC[C@@H]3CCCC[C@H]3C2)no1,38.6% (active)
2,Cc1cc(NC(=O)[C@H](C)NC(=O)c2ccco2)ccc1Br,-2.49% (inactive)
3,CCCCn1c(N)c(N(CCC(C)C)C(=O)c2ccc([N+](=O)[O-])o2)c(=O)[nH]c1=O,-1.97% (inactive)
4,CC1CCN(S(=O)(=O)c2ccc3c(c2)n(C)c(=O)n3C)CC1,2.78% (inactive)
5,COC(=O)c1cccnc1NC(=S)NC(C)C,3.9% (inactive)
6,O=C(Cn1cnc2c(cnn2-c2ccc(F)cc2)c1=O)NCCc1ccccc1,-1.32% (inactive)
7,Cc1nn(CCOc2ccccc2)c(=O)n1-c1ccccc1F,49.6% (active)
8,COc1ccc(C=Nc2cccc3ncccc23)cc1,5.61% (inactive)
9,CCn1cc(CCC(=O)NCc2ccc(F)cc2)c2ccccc21,5.51% (inactive)
10,CCOCC(=O)NCc1ccc2c(c1)cc(C)n2C,0.782% (inactive)
11,COc1ccc(NC(=O)/C(Cl)=C(/Cl)S(=O)Cc2ccc(C)cc2)cn1 (configuration not stated),-12.1% (inactive)
12,O=C1C(C=NCC2CCCO2)=C(O)c2ccccc21 (configuration not stated),32.1% (active)
13,CC(/C=C/c1ccco1)=N/NC(=O)C1COc2ccccc2O1 (configuration not stated),7.66% (inactive)
14,CCOC(=O)Nc1ccc(S(=O)(=O)N(C)C(C)C)cc1,2.33% (inactive)
15,CCNC(=O)N1c2ccccc2Sc2ccccc21,-0.857% (inactive)
16,Cc1cc(Br)ccc1NC(=O)c1cnc(N2CCN(c3ccccn3)CC2)c2ccccc12,-4.22% (inactive)
17,Clc1ccc(-c2nc3ccccn3c2CN2CCSCC2)cc1,12.2% (inactive)
18,O=C1Nc2ccc([N+](=O)[O-])cc2C1=Nc1cccc(CO)c1,-2.88% (inactive)
19,CC(=O)Nc1ccc(S(=O)(=O)N(C)c2nc3ccccc3nc2Cl)cc1,18% (inactive)
20,CC(=O)c1cc(CN2CCC(C(=O)Nc3cccc(-c4cscn4)c3)CC2)cs1,1.1% (inactive)
21,Cc1ccc(CNC(=O)c2ccc(CS(=O)Cc3cccc(Cl)c3)o2)cc1 (configuration not stated),5.04% (inactive)
22,CN1CC(c2ccccc2)C2(COc3ccccc3C2=O)C12C(=O)Nc1ccccc12 (configuration not stated),-3.96% (inactive)
23,CCc1ccc(/C=N/NC(=O)c2ccc(OC3CCCC3)cc2)s1,12.2% (inactive)

# From PubChem BioAssay AID2314 (National Center for Advancing Translational Sciences (NCATS), 2010)
